Compound activity: PubChem, National Center for Advancing Translational Sciences (NCATS)
HT1080NT lethal – kills 2HG-producing HT-1080-NT fibrosarcoma cells | HT-1080-NT fibrosarcoma viability, CellTiter-Glo ATP luminescence, 48 h | AID 686970 | Potency, µM (doses to about 46.1 µM), for inactives: at the top dose activity, negative = less viability, actives largely listed as cytotoxic | 360,000 compounds, 1.6% hits;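 also: NT is the 2HG producing partner of a matched IDH1 knockdown line; potency is read from the fitted curve at half-maximal effect; 0% = DMSO-treated cells and -100% = media-only wells without cells; nearly all actives have a fitted effect of over 55% in size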
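Toxicity toward the 2HG-producing NT line was scored as %Activity, normalised to DMSO and no-cell wells, from CellTiter-Glo luminescence after 48 hours' treatment.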
TDP1 cell CPT – growth inhibition of DT40 Tdp1-/-;hTDP1 cells with camptothecin (screen for TDP1 inhibitors); chicken DT40 Tdp1-/-;hTDP1 cells + 20 nM CPT, ATP luminescence, 48 h; Potency, µM (series often up to 46.2 µM), for inactives: at the highest dose activity change, negative = growth inhibition, hits mostly inhibitors; 420,000 compounds, 12% hits; AID 686979; also: potency is read from the fitted curve at half-maximal effect; nearly all actives have a fitted effect of over 55% in size
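Cell growth measured by CellTiter-Glo luminescence after a minimum 48 h, 37 C compound exposure with 20 nM CPT in Tdp1-knockout DT40 cells stably expressing hTDP1, seeded 400/well; qHTS titration format.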
12-LOX inh – inhibitors of human 12S-lipoxygenase ALOX12; P18054; purified 12hLO, xylenol orange hydroperoxide absorbance; Potency, µM (titrated, usually from 108 µM), without a hit: top-dose activity change, negative = inhibition, hits mostly inhibitors; 580,000 compounds, 1.1% hits; also: potency is read from the fitted curve at half-maximal effect
Target sequence (P18054 whole entry, looked up): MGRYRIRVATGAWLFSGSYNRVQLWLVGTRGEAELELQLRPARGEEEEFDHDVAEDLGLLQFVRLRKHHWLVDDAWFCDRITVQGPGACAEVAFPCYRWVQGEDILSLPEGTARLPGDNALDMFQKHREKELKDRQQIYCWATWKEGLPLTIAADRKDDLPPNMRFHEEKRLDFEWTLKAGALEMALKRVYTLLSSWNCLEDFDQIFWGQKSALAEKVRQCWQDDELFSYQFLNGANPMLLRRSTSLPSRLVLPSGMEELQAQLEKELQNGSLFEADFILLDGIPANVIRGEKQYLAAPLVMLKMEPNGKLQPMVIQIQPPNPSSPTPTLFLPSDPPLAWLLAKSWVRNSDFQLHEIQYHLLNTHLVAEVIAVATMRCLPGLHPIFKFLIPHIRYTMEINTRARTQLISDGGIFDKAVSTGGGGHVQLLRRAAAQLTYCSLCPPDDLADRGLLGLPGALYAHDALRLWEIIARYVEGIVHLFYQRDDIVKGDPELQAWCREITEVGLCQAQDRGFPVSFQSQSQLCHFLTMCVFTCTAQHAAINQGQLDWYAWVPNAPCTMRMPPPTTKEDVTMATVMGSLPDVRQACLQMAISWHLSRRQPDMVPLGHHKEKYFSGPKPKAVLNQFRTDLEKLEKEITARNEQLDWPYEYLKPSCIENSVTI
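Purified human 12hLO (150 nM final) in 25 mM Hepes, 0.01% Triton X-100, pH 7.0 was preincubated 15 min at room temperature with compound. Then 40 uM arachidonic acid was added, 30 min. Hydroperoxide was read by Fe-XO absorbance ratio 573/405 nm.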
DT40 TDP1 no CPT – qHTS for Inhibitors of human tyrosyl-DNA phosphodiesterase 1 (TDP1): qHTS in cells in absence of CPT. DT40 Tdp1-/- hTDP1 cells, no CPT, ATP luminescence, 48 h. Potency, µM (series often up to 46.2 µM), for inactives: at the top dose activity change, negative = growth inhibition, most hits filed as inhibitors. 420,000 compounds, 15% hits; also: potency is read from the fitted curve at half-maximal effect; nearly all actives have a fitted effect of over 55% in size
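Chicken DT40 Tdp1-/- cells stably complemented with human TDP1 were seeded at 400 cells/well with DMSO in place of 20 nM camptothecin. After compound pinning, cells grew at least 48 hr at 37 °C; viability read by CellTiter-Glo luminescence.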
HT1080 IDH1KD tx – kills HT-1080 cells with IDH1 knockdown. HT-1080 IDH1 knockdown viability, ATP luminescence, 48 h. Potency, µM (doses to about 46.1 µM), inactives show at the highest dose activity, negative = toxicity, usual class: cytotoxic. 360,000 compounds, 2% hits;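 also: potency is read from the fitted curve at half-maximal effect; 0% = DMSO wells and -100% = cell-free medium wells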
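% activity derives from luminescence (CellTiter-Glo), normalised to DMSO and no-cell wells. HT-1080-IDH1KD cells, 750/well, had 48 h compound exposure at 37 °C.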
IL1B secr inh – inhibitors of inflammasome signaling (IL-1 beta secretion); THP-1 LPS/ATP IL-1B secretion, AlphaLISA, 16 h; stronger effect = lower value; activity change, % at 57.5 µM; 360,000 compounds, 4.7% hits; AID 743279; in the data active = activity change below about -50%; inconclusive = mostly about -30% to -49%
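THP-1 cells pretreated 1 hr with compounds (up to 57.5 uM final), then stimulated with LPS (250 ng/mL final) plus ATP (1.25 mM final); secreted IL-1B measured by AlphaLISA after 16 hr, decreased signal indicating inhibition.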
* marks the source's active call; other numbers are inactive results; u = inconclusive; x = no result given. Many of the other results were omitted from the sample, so hits are more common in it than they were. Unless noted, calls follow the shape of the dose curve; as a rule, active = well fitted curve in the direction sought with a large enough effect; inconclusive = small, poorly fitted or top-dose-only effect, or another doubt; inactive = no such curve, though single readings can be large; an effect the other way counts as inactive or inconclusive. Unless noted, % is scaled to controls: 0 for no effect and ±100 for the full control effect.

SMILES	HT1080NT lethal	TDP1 cell CPT	12-LOX inh	DT40 TDP1 no CPT	HT1080 IDH1KD tx	IL1B secr inh
O=C1N/C(=C/c2ccc(Br)cc2)C(O)=C1C=NCc1ccccc1	u	2.91µM*	-0.5%	2.31µM*	u	11.4
Cc1ccc(-c2nc(CCNC(=O)C(=O)Nc3ccc(F)cc3F)cs2)cc1	x	-25.4%	-17.0%	u	x	x
O=C(Cn1nc(Cl)nc1Cl)c1ccc(F)cc1	8.8%	-1.1%	2.5%	1.1%	9.9%	19.1
COc1ccc(C2c3ccc4ccccc4c3Oc3ncn(CCCO)c(=N)c32)cc1 (stereo unspecified)	18.4µM*	u	u	u	u	-69.2*
COc1cccc(C(=O)OCC(=O)Nc2ccc(N3CCOCC3)cc2)c1	-1.1%	1.1%	-14.5%	-10.2%	4.3%	10.7
N#CNC(=Nc1ccc(Cl)cc1)Oc1ccccc1	-5.1%	u	u	u	-2.5%	-55.2*
CCN(Cc1ccccc1)S(=O)(=O)c1ccc(C(=O)Nc2nnc(-c3ccccc3OC)o2)cc1	-9.5%	11.6µM*	1.1%	8.2µM*	-25.3%	8.9
Cc1ccc(SCc2nc(N)nc(Nc3ccccc3C)n2)cc1C	-10.4%	u	-9.1%	u	-14.2%	16.7
CN(Cc1cccc(Cl)c1)C(=O)C1CSC2(C)CCC(=O)N12 (stereo unspecified)	11.6%	18.4µM*	-10.2%	20.6µM*	15.8%	14.8
C=CCn1c(SCC(=O)NCC2CCCO2)nc2scc(-c3ccccc3)c2c1=O (stereo unspecified)	8.3%	25.9µM*	0.0%	u	-3.7%	-5.6
CC(C)CCNC(=O)CCCN1C(=O)c2ccccc2Sc2ncccc21	x	14.6µM*	0.0%	u	x	x
NC(N)=NS(=O)(=O)c1ccc(NC(=S)NC(=O)/C=C/c2ccc(F)cc2)cc1	-0.9%	-13.0%	0.9%	-0.6%	-4.1%	0.4
Cc1ccc(NCC(=O)N2CCN(S(=O)(=O)c3ccc4ccccc4c3)CC2)c(F)c1	x	x	29.7%	x	x	x
CCOC(=O)C1CCCN(C(=O)c2cc(-c3ccco3)nc3ccccc23)C1 (stereo unspecified)	-0.8%	-10.2%	8.91µM*	-1.0%	8.1%	3.5
CCCNC(=O)c1onc(CSc2ccc(F)c(F)c2)c1C(=O)NCCC	7.1%	14.6µM*	-1.9%	u	2.4%	1.2
O=C(OCc1c(F)cccc1Cl)c1ccc(C2Nc3ccccc3S(=O)(=O)N2)cc1 (stereo unspecified)	x	x	-6.4%	x	x	x
S=c1[nH]nc(CCc2ccccc2)n1-c1ccc(Cl)cc1	-9.9%	u	31.6µM*	-20.0%	-17.6%	21.6
COc1cccc(NC(=O)Cc2csc(COc3cccc(C)c3)n2)c1	x	u	-29.9%	u	x	x
CC(C)CCNC(=O)CSc1nnc(NC2CCCCC2)s1	x	x	33.9%	x	x	x
O=C(Nc1ccc(O)cc1)c1cc(-c2ccncc2)nc2ccccc12	x	x	0.7%	x	x	x
N#Cc1ccc(-n2cccc2C=O)cc1	x	x	-8.6%	x	x	x
O=C(NCc1ccco1)c1ccc(CS(=O)c2ccccc2Cl)o1 (stereo unspecified)	8.7%	0.7%	11.4%	-19.4%	7.6%	-13.1
Cc1ccc(CCSc2ccc(C(C)C)cc2)cn1	-0.7%	u	-17.0%	25.9µM*	0.0%	-59.4*
COc1ccc(CN(Cc2ccccc2)C(=O)c2ccncc2)cc1COc1ccc(NC(C)=O)cc1	0.0%	u	x	11.2µM*	3.1%	x
